Measurements taken from the supplement of paper PMC11732987, “Enantioselective OTUD7B fragment discovery through chemoproteomics screening and high-throughput optimisation” (Communications Chemistry, 2025).

Legend:
Test in all cases: log2 ratio of Biotin-Ahx-Ub-VS probe labelling (fragment/DMSO); higher = less target engagement (more negative = stronger competition), active = hit call of the paper (q ≤ 0.05, log2 ratio ≤ -1)
Conditions in all cases: compound concentration: 200 uM; treatment time: 3 h
USP34 = USP34 (UniProt Q70CQ2)
How it was run: (§1)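 Values give the average log2 ratio of fragment to vehicle, assessed by unpaired t-test on global-median-normalised Spectronaut label-free quantities. Proteins needed ≥2 unique peptides. HEK293T lysate (495 µg per sample) was treated in triplicate with fragment at 200 µM or vehicle for 3 h and then with Biotin-Ahx-Ub-VS at 0.5 µM final for 1 h. Labelled DUBs were NeutrAvidin-enriched, digested and run by diaPASEF LC-MS/MS.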

USP36 = target: T1, USP36 (UniProt Q9P275)
T1 sequence (whole entry): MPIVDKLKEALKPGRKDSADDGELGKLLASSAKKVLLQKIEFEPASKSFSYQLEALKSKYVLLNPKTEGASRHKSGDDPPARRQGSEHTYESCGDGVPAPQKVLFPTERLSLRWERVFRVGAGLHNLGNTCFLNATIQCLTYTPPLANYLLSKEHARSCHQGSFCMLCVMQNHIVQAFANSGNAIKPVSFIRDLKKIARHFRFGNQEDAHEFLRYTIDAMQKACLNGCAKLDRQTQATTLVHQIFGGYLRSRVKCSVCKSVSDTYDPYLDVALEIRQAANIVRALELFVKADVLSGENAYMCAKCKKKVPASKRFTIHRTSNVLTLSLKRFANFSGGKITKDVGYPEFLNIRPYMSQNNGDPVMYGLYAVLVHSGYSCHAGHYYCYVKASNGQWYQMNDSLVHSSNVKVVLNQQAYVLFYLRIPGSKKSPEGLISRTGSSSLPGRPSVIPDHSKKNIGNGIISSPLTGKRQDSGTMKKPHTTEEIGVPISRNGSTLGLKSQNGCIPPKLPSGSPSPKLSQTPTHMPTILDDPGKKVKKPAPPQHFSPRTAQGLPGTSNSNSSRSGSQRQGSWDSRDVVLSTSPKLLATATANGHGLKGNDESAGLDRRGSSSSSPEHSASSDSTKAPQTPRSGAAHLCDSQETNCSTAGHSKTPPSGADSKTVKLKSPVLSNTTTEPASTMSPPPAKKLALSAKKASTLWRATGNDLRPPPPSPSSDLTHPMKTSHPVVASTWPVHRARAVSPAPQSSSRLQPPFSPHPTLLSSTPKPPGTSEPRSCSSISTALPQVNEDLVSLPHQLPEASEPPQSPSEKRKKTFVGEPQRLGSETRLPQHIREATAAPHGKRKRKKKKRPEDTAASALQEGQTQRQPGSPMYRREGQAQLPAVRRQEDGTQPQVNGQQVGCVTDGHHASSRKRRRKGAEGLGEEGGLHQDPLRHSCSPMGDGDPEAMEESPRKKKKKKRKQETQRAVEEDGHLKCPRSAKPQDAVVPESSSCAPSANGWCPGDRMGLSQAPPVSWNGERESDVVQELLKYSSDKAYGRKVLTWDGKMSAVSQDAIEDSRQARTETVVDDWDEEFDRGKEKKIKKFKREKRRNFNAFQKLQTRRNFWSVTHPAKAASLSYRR
How it was run: as §1

USP38 = target: T2, USP38 (UniProt Q8NB14)
T2 sequence (whole entry): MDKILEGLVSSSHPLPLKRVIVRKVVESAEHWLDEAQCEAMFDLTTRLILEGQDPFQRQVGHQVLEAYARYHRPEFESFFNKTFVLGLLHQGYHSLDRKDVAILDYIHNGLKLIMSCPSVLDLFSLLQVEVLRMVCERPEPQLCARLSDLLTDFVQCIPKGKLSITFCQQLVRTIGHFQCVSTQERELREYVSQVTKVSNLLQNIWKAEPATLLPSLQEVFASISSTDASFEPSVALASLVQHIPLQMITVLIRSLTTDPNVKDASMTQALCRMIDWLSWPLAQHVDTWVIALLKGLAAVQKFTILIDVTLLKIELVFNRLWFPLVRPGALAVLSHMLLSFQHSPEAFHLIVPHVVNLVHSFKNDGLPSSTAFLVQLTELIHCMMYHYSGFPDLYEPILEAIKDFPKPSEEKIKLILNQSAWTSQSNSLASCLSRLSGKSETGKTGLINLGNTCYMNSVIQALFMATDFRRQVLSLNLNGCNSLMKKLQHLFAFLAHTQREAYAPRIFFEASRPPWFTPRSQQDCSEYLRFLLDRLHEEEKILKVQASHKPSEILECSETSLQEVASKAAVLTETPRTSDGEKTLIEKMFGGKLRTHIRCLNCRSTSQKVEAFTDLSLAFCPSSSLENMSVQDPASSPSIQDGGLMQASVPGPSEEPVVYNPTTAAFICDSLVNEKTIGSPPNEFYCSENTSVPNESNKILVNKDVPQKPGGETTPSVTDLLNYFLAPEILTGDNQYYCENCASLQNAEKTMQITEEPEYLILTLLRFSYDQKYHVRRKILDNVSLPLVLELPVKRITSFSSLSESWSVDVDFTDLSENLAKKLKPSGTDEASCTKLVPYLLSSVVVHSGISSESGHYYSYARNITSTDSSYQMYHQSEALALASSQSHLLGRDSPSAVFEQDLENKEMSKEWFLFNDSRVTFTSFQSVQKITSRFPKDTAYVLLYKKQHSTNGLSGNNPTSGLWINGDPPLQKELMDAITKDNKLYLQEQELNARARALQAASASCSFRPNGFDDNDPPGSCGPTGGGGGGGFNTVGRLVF
How it was run: as §1

USP39 = target: T3, USP39 (UniProt Q53GS9)
T3 sequence (whole entry): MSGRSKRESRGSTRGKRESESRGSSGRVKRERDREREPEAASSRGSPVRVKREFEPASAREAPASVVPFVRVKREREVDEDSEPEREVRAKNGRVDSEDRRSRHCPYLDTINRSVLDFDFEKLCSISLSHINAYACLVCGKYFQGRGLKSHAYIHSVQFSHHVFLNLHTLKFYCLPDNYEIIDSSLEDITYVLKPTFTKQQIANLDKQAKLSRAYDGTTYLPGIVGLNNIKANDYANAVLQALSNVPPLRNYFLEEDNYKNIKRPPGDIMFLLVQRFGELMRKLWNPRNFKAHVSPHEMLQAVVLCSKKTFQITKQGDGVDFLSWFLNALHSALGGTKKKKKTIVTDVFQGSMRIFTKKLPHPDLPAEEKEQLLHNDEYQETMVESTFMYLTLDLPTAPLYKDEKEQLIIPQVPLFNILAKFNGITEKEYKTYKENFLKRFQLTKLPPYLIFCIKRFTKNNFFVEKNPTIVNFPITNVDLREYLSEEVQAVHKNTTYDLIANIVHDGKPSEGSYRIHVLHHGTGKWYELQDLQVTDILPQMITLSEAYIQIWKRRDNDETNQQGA
How it was run: as §1

USP4 = target: T4, USP4 (UniProt Q13107)
T4 sequence (whole entry): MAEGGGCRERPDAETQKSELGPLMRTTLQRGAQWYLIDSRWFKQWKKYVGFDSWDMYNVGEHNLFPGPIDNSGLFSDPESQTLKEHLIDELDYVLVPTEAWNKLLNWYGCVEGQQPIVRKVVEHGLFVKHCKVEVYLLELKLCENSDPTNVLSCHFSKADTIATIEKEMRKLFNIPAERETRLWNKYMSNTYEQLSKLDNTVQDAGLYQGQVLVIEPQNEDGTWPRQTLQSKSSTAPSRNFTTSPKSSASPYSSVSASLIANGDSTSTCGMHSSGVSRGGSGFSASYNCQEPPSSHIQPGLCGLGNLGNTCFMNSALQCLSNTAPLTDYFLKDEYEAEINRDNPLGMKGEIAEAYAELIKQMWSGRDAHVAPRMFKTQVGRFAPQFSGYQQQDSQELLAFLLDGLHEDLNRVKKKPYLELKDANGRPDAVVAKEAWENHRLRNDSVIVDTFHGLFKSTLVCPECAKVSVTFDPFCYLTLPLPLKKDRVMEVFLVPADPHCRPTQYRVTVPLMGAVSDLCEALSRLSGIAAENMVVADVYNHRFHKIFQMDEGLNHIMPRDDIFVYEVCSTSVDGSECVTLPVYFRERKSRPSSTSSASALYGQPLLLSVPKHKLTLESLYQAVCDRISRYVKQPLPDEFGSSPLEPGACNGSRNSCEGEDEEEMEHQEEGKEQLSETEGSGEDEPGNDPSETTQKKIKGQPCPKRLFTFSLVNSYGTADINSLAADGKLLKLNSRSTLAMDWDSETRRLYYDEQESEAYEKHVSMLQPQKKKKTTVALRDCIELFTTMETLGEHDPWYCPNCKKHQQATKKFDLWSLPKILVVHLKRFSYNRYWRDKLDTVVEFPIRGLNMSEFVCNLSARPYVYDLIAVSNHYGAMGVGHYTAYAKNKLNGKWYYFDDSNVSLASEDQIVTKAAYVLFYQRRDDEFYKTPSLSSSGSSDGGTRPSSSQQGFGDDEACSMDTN
How it was run: as §1

Measured: log2 ratio of Biotin-Ahx-Ub-VS probe labelling

USP34, sequence (Q70CQ2 whole entry, the tested form may be a part): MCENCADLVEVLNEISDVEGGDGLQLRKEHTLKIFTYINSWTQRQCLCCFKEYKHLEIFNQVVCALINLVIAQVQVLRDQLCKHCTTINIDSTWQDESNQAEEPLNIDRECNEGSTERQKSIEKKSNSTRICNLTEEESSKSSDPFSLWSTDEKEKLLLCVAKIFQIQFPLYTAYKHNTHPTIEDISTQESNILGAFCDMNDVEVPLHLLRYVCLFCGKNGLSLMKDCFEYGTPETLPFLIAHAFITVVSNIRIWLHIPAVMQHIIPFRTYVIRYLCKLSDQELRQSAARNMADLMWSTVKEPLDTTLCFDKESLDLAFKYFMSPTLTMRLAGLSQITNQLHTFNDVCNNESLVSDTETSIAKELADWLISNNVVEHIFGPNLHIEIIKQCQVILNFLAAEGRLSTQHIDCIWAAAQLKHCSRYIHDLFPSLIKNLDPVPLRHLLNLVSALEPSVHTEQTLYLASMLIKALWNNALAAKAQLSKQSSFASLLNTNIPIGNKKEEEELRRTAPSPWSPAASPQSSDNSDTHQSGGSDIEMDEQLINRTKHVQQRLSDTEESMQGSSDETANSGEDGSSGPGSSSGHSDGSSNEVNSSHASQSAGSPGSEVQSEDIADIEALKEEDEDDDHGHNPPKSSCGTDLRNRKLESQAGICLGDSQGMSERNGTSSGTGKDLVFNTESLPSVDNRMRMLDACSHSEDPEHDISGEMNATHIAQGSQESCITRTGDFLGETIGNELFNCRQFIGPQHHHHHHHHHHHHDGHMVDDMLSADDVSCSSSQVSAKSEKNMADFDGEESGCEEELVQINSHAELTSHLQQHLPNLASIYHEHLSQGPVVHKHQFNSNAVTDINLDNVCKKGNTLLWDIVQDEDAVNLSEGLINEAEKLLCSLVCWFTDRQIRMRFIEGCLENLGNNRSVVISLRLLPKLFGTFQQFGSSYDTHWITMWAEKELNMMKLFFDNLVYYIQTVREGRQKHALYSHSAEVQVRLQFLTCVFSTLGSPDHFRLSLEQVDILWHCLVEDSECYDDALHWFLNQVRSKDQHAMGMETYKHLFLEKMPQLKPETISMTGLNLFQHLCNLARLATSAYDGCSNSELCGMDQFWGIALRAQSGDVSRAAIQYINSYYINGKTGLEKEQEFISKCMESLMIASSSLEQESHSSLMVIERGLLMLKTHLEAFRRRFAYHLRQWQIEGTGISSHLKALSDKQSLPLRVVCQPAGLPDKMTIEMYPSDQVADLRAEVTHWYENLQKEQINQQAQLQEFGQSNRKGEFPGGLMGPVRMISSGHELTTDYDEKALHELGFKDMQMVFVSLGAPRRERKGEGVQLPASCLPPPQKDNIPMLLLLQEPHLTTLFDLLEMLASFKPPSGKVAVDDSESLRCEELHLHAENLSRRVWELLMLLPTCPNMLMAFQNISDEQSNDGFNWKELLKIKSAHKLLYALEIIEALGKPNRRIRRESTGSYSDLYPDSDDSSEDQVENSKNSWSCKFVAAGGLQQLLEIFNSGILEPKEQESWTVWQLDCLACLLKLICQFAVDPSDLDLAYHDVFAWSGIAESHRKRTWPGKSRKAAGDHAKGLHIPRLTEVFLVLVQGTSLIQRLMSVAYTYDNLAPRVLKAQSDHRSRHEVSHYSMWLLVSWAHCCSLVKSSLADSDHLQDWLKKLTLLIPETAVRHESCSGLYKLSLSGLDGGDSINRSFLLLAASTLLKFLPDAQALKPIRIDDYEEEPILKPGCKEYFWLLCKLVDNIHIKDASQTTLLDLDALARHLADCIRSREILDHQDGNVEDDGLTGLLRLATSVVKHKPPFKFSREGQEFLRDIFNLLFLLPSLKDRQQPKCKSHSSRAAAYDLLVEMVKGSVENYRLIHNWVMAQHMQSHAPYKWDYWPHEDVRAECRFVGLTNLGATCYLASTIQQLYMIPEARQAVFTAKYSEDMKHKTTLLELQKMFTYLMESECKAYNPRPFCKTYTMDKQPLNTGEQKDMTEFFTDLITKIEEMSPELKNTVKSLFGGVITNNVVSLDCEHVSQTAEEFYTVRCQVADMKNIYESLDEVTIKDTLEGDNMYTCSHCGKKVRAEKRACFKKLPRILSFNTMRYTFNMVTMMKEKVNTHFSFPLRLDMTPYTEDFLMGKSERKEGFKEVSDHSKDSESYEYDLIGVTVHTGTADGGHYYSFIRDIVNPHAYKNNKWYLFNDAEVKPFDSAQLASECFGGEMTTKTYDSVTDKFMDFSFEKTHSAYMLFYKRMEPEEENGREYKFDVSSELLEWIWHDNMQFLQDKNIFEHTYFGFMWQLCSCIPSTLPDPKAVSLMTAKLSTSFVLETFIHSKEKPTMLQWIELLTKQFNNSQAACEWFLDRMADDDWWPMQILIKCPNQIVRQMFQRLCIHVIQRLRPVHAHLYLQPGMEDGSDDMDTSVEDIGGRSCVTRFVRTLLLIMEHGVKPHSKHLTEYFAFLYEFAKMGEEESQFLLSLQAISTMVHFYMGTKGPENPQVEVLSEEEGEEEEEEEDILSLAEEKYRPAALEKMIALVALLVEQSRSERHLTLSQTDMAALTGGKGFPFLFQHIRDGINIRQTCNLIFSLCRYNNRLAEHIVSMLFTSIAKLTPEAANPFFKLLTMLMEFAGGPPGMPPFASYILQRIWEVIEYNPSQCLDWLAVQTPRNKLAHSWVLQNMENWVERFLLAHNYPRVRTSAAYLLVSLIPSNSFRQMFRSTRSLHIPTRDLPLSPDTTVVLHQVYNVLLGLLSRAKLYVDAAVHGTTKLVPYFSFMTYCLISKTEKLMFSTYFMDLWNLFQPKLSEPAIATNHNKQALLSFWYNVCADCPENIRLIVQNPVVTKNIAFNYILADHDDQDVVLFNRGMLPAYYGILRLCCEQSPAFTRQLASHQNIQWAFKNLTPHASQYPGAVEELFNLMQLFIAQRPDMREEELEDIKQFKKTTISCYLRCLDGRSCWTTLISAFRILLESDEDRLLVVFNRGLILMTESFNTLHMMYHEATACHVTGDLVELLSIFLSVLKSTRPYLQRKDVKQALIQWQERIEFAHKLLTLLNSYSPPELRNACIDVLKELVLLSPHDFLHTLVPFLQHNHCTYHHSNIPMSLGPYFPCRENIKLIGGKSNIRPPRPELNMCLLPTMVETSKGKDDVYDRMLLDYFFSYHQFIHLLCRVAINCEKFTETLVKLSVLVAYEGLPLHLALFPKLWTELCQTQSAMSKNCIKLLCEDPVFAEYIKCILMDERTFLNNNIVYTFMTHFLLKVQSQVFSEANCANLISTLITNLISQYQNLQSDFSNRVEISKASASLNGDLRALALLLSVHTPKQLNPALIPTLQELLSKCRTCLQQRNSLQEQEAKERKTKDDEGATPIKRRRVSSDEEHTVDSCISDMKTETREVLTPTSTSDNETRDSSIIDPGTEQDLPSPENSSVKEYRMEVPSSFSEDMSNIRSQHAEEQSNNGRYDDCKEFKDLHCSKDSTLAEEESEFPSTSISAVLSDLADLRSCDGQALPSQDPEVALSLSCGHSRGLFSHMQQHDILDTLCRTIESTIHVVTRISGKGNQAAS

NC(=O)C(Cc1ccccc1)NC(=O)CCl (stereo not given)
inactive: USP34 -0.217 | USP36 0.0618 | USP38 -0.0263 | USP39 -0.257 | USP4 0.0089
